# The supplement of paper PMC4466140
# Columns and labels:
# Assay in all cases: SPOT peptide array binding signal intensity (averaged, normalized) (arbitrary units (background-subtracted, floor 0; scale differs between SH3 domains)); higher = stronger binding of the SH3 domain to the peptide
# [1] = target: AgAbp1
# Outline: (§1)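 Detection of bound protein relied on anti-GST antibody, an HRP anti-mouse secondary and luminol, with imaging and quantification in Genespotter. The bound protein was GST-fused SH3 domains from four yeast species, incubated at 10 μg/ml overnight at 4°C in TBS-based blocking buffer on cellulose membranes carrying synthetic 15-mer peptides with cysteines replaced by serines. Binding signal is normalized, background-subtracted spot intensity averaged over replicates, in arbitrary units that differ between domains.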
# [2] = target: AgBbc1
# Outline: as §1
# [3] = target: AgBem1-D1
# Outline: as §1
# [4] = target: AgBzz1-D1
# Outline: as §1
# [5] = target: AgBzz1-D2
# Outline: as §1
# [6] = target: AgCyk3
# Outline: as §1
# [7] = target: AgFus1
# Outline: as §1
# [8] = target: AgHof1
# Outline: as §1
# [9] = target: AgHse1
# Outline: as §1
# [10] = target: AgLsb1
# Outline: as §1
# [11] = target: AgLsb4
# Outline: as §1
# [12] = target: AgMyo5
# Outline: as §1
# [13] = target: AgNbp2
# Outline: as §1
# [14] = target: AgRvs167
# Outline: as §1
# [15] = target: AgSho1
# Outline: as §1
# [16] = target: AgSla1-D1-D2
# Outline: as §1
# [17] = target: AgSla1-D3
# Outline: as §1
# [18] = target: CaAbp1-D1
# Outline: as §1
# [19] = target: CaAbp1-D2
# Outline: as §1
# [20] = target: CaBbc1
# Outline: as §1
# [21] = target: CaBem1-D1
# Outline: as §1
# [22] = target: CaBzz1-D1
# Outline: as §1
# [23] = target: CaBzz1-D2
# Outline: as §1
# [24] = target: CaCyk3
# Outline: as §1
# [25] = target: CaFus1
# Outline: as §1
# [26] = target: CaHof1
# Outline: as §1
# [27] = target: CaHse1
# Outline: as §1
# [28] = target: CaLsb1
# Outline: as §1
# [29] = target: CaLsb4
# Outline: as §1
# [30] = target: CaMyo5
# Outline: as §1
# [31] = target: CaNbp2
# Outline: as §1
# [32] = target: CaRvs167
# Outline: as §1
# [33] = target: CaRvs167-3
# Outline: as §1
# [34] = target: CaSho1
# Outline: as §1
# [35] = target: CaSla1-D1-D2
# Outline: as §1
# [36] = target: CaSla1-D3
# Outline: as §1
# [37] = target: ScAbp1
# Outline: as §1
# [38] = target: ScBbc1
# Outline: as §1
# [39] = target: ScBem1-D1
# Outline: as §1
# [40] = target: ScBzz1-D1
# Outline: as §1
# [41] = target: ScBzz1-D2
# Outline: as §1
# [42] = target: ScCyk3
# Outline: as §1
# [43] = target: ScFus1
# Outline: as §1
# [44] = target: ScHof1
# Outline: as §1
# [45] = target: ScHse1
# Outline: as §1
# [46] = target: ScLsb1
# Outline: as §1
# [47] = target: ScLsb2
# Outline: as §1
# [48] = target: ScLsb3
# Outline: as §1
# [49] = target: ScLsb4
# Outline: as §1
# [50] = target: ScMyo3
# Outline: as §1
# [51] = target: ScMyo5
# Outline: as §1
# [52] = target: ScNbp2
# Outline: as §1
# [53] = target: ScPex13
# Outline: as §1
# [54] = target: ScRvs167
# Outline: as §1
# [55] = target: ScSho1
# Outline: as §1
# [56] = target: ScSla1-D1-D2
# Outline: as §1
# [57] = target: ScSla1-D3
# Outline: as §1
# [58] = target: SpAbp1-D1
# Outline: as §1
# [59] = target: SpBbc1
# Outline: as §1
# [60] = target: SpBzz1-D1
# Outline: as §1
# [61] = target: SpBzz1-D2
# Outline: as §1
# [62] = target: SpCyk3
# Outline: as §1
# [63] = target: SpHof1
# Outline: as §1
# [64] = target: SpHof1-2
# Outline: as §1
# [65] = target: SpHof1-3
# Outline: as §1
# [66] = target: SpHse1
# Outline: as §1
# [67] = target: SpLsb1
# Outline: as §1
# [68] = target: SpLsb4
# Outline: as §1
# [69] = target: SpMyo1
# Outline: as §1
# [70] = target: SpNbp2
# Outline: as §1
# [71] = target: SpPex13
# Outline: as §1
# [72] = target: SpRvs167
# Outline: as §1
# [73] = target: SpSla1-D1-D2
# Outline: as §1
# [74] = target: SpSla1-D3
# Outline: as §1
binder,measurement,setting,value
PLRRTVMSLPGNHDI,SPOT peptide array binding signal intensity,[1],206
same,SPOT peptide array binding signal intensity,[2],19.6
same,SPOT peptide array binding signal intensity,[3],302
same,SPOT peptide array binding signal intensity,[4],9.5
same,SPOT peptide array binding signal intensity,[5],4.75
same,SPOT peptide array binding signal intensity,[6],≤ 0
same,SPOT peptide array binding signal intensity,[7],598
same,SPOT peptide array binding signal intensity,[8],6.25
same,SPOT peptide array binding signal intensity,[9],302
same,SPOT peptide array binding signal intensity,[10],29.5
same,SPOT peptide array binding signal intensity,[11],4.5
same,SPOT peptide array binding signal intensity,[12],3
same,SPOT peptide array binding signal intensity,[13],396
same,SPOT peptide array binding signal intensity,[14],3.83
same,SPOT peptide array binding signal intensity,[15],453
same,SPOT peptide array binding signal intensity,[16],24.2
same,SPOT peptide array binding signal intensity,[17],6
same,SPOT peptide array binding signal intensity,[18],776
same,SPOT peptide array binding signal intensity,[19],1280
same,SPOT peptide array binding signal intensity,[20],154
same,SPOT peptide array binding signal intensity,[21],200
same,SPOT peptide array binding signal intensity,[22],172
same,SPOT peptide array binding signal intensity,[23],62.4
same,SPOT peptide array binding signal intensity,[24],17
same,SPOT peptide array binding signal intensity,[25],1290
same,SPOT peptide array binding signal intensity,[26],0.375
same,SPOT peptide array binding signal intensity,[27],106
same,SPOT peptide array binding signal intensity,[28],0.5
same,SPOT peptide array binding signal intensity,[29],493
same,SPOT peptide array binding signal intensity,[30],19.6
same,SPOT peptide array binding signal intensity,[31],1640
same,SPOT peptide array binding signal intensity,[32],110
same,SPOT peptide array binding signal intensity,[33],20
same,SPOT peptide array binding signal intensity,[34],837
same,SPOT peptide array binding signal intensity,[35],247
same,SPOT peptide array binding signal intensity,[36],60.2
same,SPOT peptide array binding signal intensity,[37],205
same,SPOT peptide array binding signal intensity,[38],13
same,SPOT peptide array binding signal intensity,[39],1.5
same,SPOT peptide array binding signal intensity,[40],4.75
same,SPOT peptide array binding signal intensity,[41],5.75
same,SPOT peptide array binding signal intensity,[42],15
same,SPOT peptide array binding signal intensity,[43],407
same,SPOT peptide array binding signal intensity,[44],≤ 0
same,SPOT peptide array binding signal intensity,[45],288
same,SPOT peptide array binding signal intensity,[46],14.5
same,SPOT peptide array binding signal intensity,[47],≤ 0
same,SPOT peptide array binding signal intensity,[48],52
same,SPOT peptide array binding signal intensity,[49],60
same,SPOT peptide array binding signal intensity,[50],≤ 0
same,SPOT peptide array binding signal intensity,[51],≤ 0
same,SPOT peptide array binding signal intensity,[52],584
same,SPOT peptide array binding signal intensity,[53],177
same,SPOT peptide array binding signal intensity,[54],51.9
same,SPOT peptide array binding signal intensity,[55],909
same,SPOT peptide array binding signal intensity,[56],305
same,SPOT peptide array binding signal intensity,[57],404
same,SPOT peptide array binding signal intensity,[58],671
same,SPOT peptide array binding signal intensity,[59],1.5
same,SPOT peptide array binding signal intensity,[60],243
same,SPOT peptide array binding signal intensity,[61],7.25
same,SPOT peptide array binding signal intensity,[62],0.5
same,SPOT peptide array binding signal intensity,[63],10
same,SPOT peptide array binding signal intensity,[64],24.2
same,SPOT peptide array binding signal intensity,[65],261
same,SPOT peptide array binding signal intensity,[66],788
same,SPOT peptide array binding signal intensity,[67],2.25
same,SPOT peptide array binding signal intensity,[68],258
same,SPOT peptide array binding signal intensity,[69],2.5
same,SPOT peptide array binding signal intensity,[70],392
same,SPOT peptide array binding signal intensity,[71],40
same,SPOT peptide array binding signal intensity,[72],48.8
same,SPOT peptide array binding signal intensity,[73],1.5
same,SPOT peptide array binding signal intensity,[74],126
KWVRRPKLMTPLTFS,SPOT peptide array binding signal intensity,[1],205
same,SPOT peptide array binding signal intensity,[2],73.5
same,SPOT peptide array binding signal intensity,[3],169
same,SPOT peptide array binding signal intensity,[4],25
same,SPOT peptide array binding signal intensity,[5],8
same,SPOT peptide array binding signal intensity,[6],3
same,SPOT peptide array binding signal intensity,[7],754
same,SPOT peptide array binding signal intensity,[8],110
same,SPOT peptide array binding signal intensity,[9],818
same,SPOT peptide array binding signal intensity,[10],495
same,SPOT peptide array binding signal intensity,[11],71
same,SPOT peptide array binding signal intensity,[12],≤ 0
same,SPOT peptide array binding signal intensity,[13],371
same,SPOT peptide array binding signal intensity,[14],8
same,SPOT peptide array binding signal intensity,[15],185
same,SPOT peptide array binding signal intensity,[16],275
same,SPOT peptide array binding signal intensity,[17],11.2
same,SPOT peptide array binding signal intensity,[18],498
same,SPOT peptide array binding signal intensity,[19],297
same,SPOT peptide array binding signal intensity,[20],192
same,SPOT peptide array binding signal intensity,[21],329
same,SPOT peptide array binding signal intensity,[22],164
same,SPOT peptide array binding signal intensity,[23],121
same,SPOT peptide array binding signal intensity,[24],45
same,SPOT peptide array binding signal intensity,[25],1360
same,SPOT peptide array binding signal intensity,[26],1.5
same,SPOT peptide array binding signal intensity,[27],180
same,SPOT peptide array binding signal intensity,[28],7
same,SPOT peptide array binding signal intensity,[29],346
same,SPOT peptide array binding signal intensity,[30],11.5
